# Data taken from PubChem BioAssay.
# Activity calls are given as the source filed them. The rule behind the calls is not given here.
# Assay: compounds altering viability of human ES cells (AID 493140);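 note: cells exposed to compounds for four days before counting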
# Conditions: human embryonic stem cell survival screen; active compounds read high
row,Compound,survival
1,O=C(O)/C=C/c1ccc(Cn2ccnc2)cc1,12.1 (inactive)
2,CC(C)(C(=O)c1cccnc1)c1cccnc1,5 (inactive)
3,O=C(CCCCC(=O)Nc1c(I)cc(I)c(C(=O)O)c1I)Nc1c(I)cc(I)c(C(=O)O)c1I,5.33 (inactive)
4,Cc1c(N(C)C)c(=O)n(-c2ccccc2)n1C,13.6 (inactive)
5,O=C(CCCN1CCN(c2ccccn2)CC1)c1ccc(F)cc1,14.6 (inactive)
6,C[C@H](N)[C@H](O)c1cccc(O)c1,28.4 (inactive)
7,CC(C)NCC(O)COc1ccc(COCCOC(C)C)cc1 (centres undefined),6.5 (inactive)
8,Cc1c(Cl)cccc1Nc1ccccc1C(=O)O,17.2 (inactive)
9,CCOc1cc(CC(=O)N[C@@H](CC(C)C)c2ccccc2N2CCCCC2)ccc1C(=O)O,7.75 (inactive)
